Conditions in all cases: treatment time: 24 h
Assay [1] concerns WPMY1-GM130-SQSTM1. Description: lowest phenotypically active concentration; higher = less potent. In a few lines: (§1)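 Phenotypic activity depended on meeting both a deviation and a reproducibility criterion. The fifteen gene-edited A549, HepG2 and WPMY1 reporter lines were treated at 0.3, 1, 3 or 9 µM for 24 h, four wells each, then imaged live with features normalised to solvent control wells. Deviation required ≥3 of 4 wells past the 95th percentile of control Euclidean distances, and reproducibility a median replicate Pearson correlation above the 95th percentile of non-replicates.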

The test system of a further assay is A549-ACTB-RAB5A. Description: phenotypically active (imaging signature differs from DMSO and reproducible) at any of 0.3-9 uM (binary (1 = active, 0 = inactive)); higher = active. An outline of the steps:
as §1

The test system of a further assay is A549-CANX-COX4. The assay is described as above. An outline of the steps:
as §1

For another assay, the system named is A549-GM130-SQSTM1. The assay is described as above. In a few lines: as §1
The test system of the next assay is A549-TP53BP1-CLTA. Described as above. In a few lines:
as §1

In another assay the test system is A549-TUBA1B-RELA. The description is as above. An outline of the steps:
as §1

In a further assay the test system is HepG2-ACTB-RAB5A. Described as above. In a few lines: as §1
In the next assay the test system is HepG2-CANX-COX4. The assay is described as above. In a few lines:
as §1

A further assay relates to HepG2-GM130-SQSTM1. The assay is described as above. In a few lines: as §1
A further assay has as its system HepG2-TP53BP1-CLTA. Described as above. An outline of the steps: as §1
The subject of another assay is HepG2-TUBA1B-RELA. The assay is described as above. In a few lines:
as §1

In a further assay the test system is WPMY1-ACTB-RAB5A. The assay is described as above. In a few lines:
as §1

A further assay has as its system WPMY1-CANX-COX4. Described as above. An outline of the steps: as §1
Assay [2] has as its system WPMY1-GM130-SQSTM1. The description is as above. In a few lines: as §1
The subject of assay [3] is WPMY1-TP53BP1-CLTA. Described as above. In a few lines: as §1
Assay [4] relates to WPMY1-TUBA1B-RELA. The description is as above. In a few lines:
as §1

Assay [5] deals with WPMY1-TUBA1B-RELA. Briefly: lowest phenotypically active concentration; higher = less potent. In a few lines: as §1
Assay [6] deals with WPMY1-TP53BP1-CLTA. The description is as above. An outline of the steps: as §1

Structures can show the parent of a compound that is named as a salt.

Consider `CC(CCc1ccc(O)cc1)NCCc1ccc(O)c(O)c1` (stereo not given) [Dobutamine hydrochloride], for which, in the assay on WPMY1-GM130-SQSTM1 [1], the “lowest phenotypically active concentration” value came to 3 µM. Also, the phenotypically active with A549-ACTB-RAB5A, with A549-CANX-COX4, in the assay on A549-GM130-SQSTM1, in the assay on A549-TP53BP1-CLTA, in the assay with A549-TUBA1B-RELA and with HepG2-ACTB-RAB5A was 0 (inactive) each time. In addition, the phenotypically active with HepG2-CANX-COX4, with HepG2-GM130-SQSTM1, in the assay on HepG2-TP53BP1-CLTA, with HepG2-TUBA1B-RELA, with WPMY1-ACTB-RAB5A and in the assay with WPMY1-CANX-COX4 was 0 (inactive) each time. Moreover, the figures for the phenotypically active in the assay with WPMY1-GM130-SQSTM1 [2], with WPMY1-TP53BP1-CLTA [3] and with WPMY1-TUBA1B-RELA [4] were 1 (active), 0 (inactive) and 0 (inactive), respectively.
On to `C=C[C@H]1C[N@@]2CC[C@H]1C[C@@H]2[C@@H](O)c1ccnc2ccc(OC)cc12` [quinidine], for which the phenotypically active in the assay on A549-ACTB-RAB5A, in the assay on A549-CANX-COX4, with A549-GM130-SQSTM1, in the assay on A549-TUBA1B-RELA, in the assay on HepG2-ACTB-RAB5A and in the assay on HepG2-CANX-COX4 was 0 (inactive) throughout. The phenotypically active in the assay on HepG2-GM130-SQSTM1, with HepG2-TUBA1B-RELA, with WPMY1-ACTB-RAB5A, with WPMY1-CANX-COX4, with WPMY1-GM130-SQSTM1 [2] and in the assay on WPMY1-TUBA1B-RELA [4] was 0 (inactive) each time.
`CC(C)Cc1ccc(C(C)C(=O)O)cc1` (stereo not given) [ibuprofen]: the phenotypically active in the assay on A549-ACTB-RAB5A, with A549-CANX-COX4, in the assay with A549-GM130-SQSTM1, with A549-TUBA1B-RELA, with HepG2-ACTB-RAB5A and in the assay with HepG2-CANX-COX4 was 0 (inactive) in each case. Further, the phenotypically active with HepG2-GM130-SQSTM1, in the assay with HepG2-TUBA1B-RELA, in the assay with WPMY1-ACTB-RAB5A, in the assay on WPMY1-CANX-COX4, in the assay with WPMY1-GM130-SQSTM1 [2] and in the assay on WPMY1-TUBA1B-RELA [4] was 0 (inactive) throughout.
As to `NC(=O)c1sc2c([N+](=O)[O-])cc(C(F)(F)F)cc2[n+]1[O-]` [Cyclapolin 9], the “lowest phenotypically active concentration” value in the assay with WPMY1-GM130-SQSTM1 [1] and with WPMY1-TUBA1B-RELA [5] was 9 µM in each case. Also, the phenotypically active in the assay on A549-ACTB-RAB5A, with A549-CANX-COX4, with A549-GM130-SQSTM1, in the assay on A549-TP53BP1-CLTA, in the assay with A549-TUBA1B-RELA and in the assay on HepG2-ACTB-RAB5A was 0 (inactive) in each case. In addition, the phenotypically active with HepG2-CANX-COX4, in the assay with HepG2-GM130-SQSTM1, with HepG2-TP53BP1-CLTA, in the assay on HepG2-TUBA1B-RELA, with WPMY1-ACTB-RAB5A and in the assay on WPMY1-CANX-COX4 was 0 (inactive) throughout. Further, the phenotypically active was 1 (active) in the assay with WPMY1-GM130-SQSTM1 [2], 0 (inactive) in the assay on WPMY1-TP53BP1-CLTA [3] and 1 (active) in the assay on WPMY1-TUBA1B-RELA [4].
In the case of `O=C(O)/C(Cc1ccccc1[N+](=O)[O-])=N\Nc1nc(-c2ccc(Cl)c(Cl)c2)cs1`, in the assay with WPMY1-TP53BP1-CLTA [6], the “lowest phenotypically active concentration” value was 9 µM. The phenotypically active in the assay with A549-ACTB-RAB5A, with A549-CANX-COX4, in the assay on A549-GM130-SQSTM1, with A549-TP53BP1-CLTA, in the assay on A549-TUBA1B-RELA and in the assay on HepG2-ACTB-RAB5A was 0 (inactive) throughout. Moreover, the phenotypically active in the assay on HepG2-CANX-COX4, in the assay with HepG2-GM130-SQSTM1, with HepG2-TP53BP1-CLTA, in the assay with HepG2-TUBA1B-RELA, in the assay on WPMY1-ACTB-RAB5A and in the assay with WPMY1-CANX-COX4 was 0 (inactive) throughout. Further, the results for the phenotypically active in the assay on WPMY1-GM130-SQSTM1 [2], in the assay on WPMY1-TP53BP1-CLTA [3] and in the assay on WPMY1-TUBA1B-RELA [4] were 0 (inactive), 1 (active) and 0 (inactive), respectively.
With `C#C[C@]1(OC(C)=O)CC[C@H]2[C@@H]3CCC4=C[C@@H](OC(C)=O)CC[C@@H]4[C@H]3CC[C@@]21C` [ethynodiol diacetate], the phenotypically active in the assay on A549-CANX-COX4, in the assay on A549-TP53BP1-CLTA, with HepG2-ACTB-RAB5A, in the assay on HepG2-CANX-COX4, with HepG2-GM130-SQSTM1 and with HepG2-TP53BP1-CLTA was 0 (inactive) in each case. Also, the phenotypically active with HepG2-TUBA1B-RELA, in the assay with WPMY1-ACTB-RAB5A, in the assay with WPMY1-CANX-COX4, in the assay on WPMY1-GM130-SQSTM1 [2], in the assay with WPMY1-TP53BP1-CLTA [3] and with WPMY1-TUBA1B-RELA [4] was 0 (inactive) in each case.

(Values after the supplement of paper PMC7411054.)
